Data reported in PubChem BioAssay AID1159580 (chemical genetic matrix, 2015).
Several values for one entry are separate records, joined by “and”; a condition that tells them apart may be missing. Identical values can stand only once. In all, about 5,500 compounds went through this assay and about 2,000 (36%) were called active. Not shown: some 18% with an inconclusive outcome. Rule as the data show it: active = normalized growth mostly below about 0.91 (no sharp cut-off); inconclusive = no clear call, values can overlap the other calls; inactive = mostly above about 0.92. The list shows a part of the results.

Assay: chemical genetic growth profiling, strain panel (AID 1159580);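 also: tested at 20 µM; growth read once vehicle control cultures reached saturation at 30 °C; 1 = growth at the plate median or of vehicle wells; lower values mean less growth of the strain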
Details: S. cerevisiae deletion strains, growth OD

Measured: normalized growth

COC(=O)Nc1nc2ccc(C(=O)c3ccccc3)cc2[nH]1
active: locus YBL061C, strain skt5, active compounds read low 0.903 | locus YBR009C, strain hhf1, active compounds read low 0.898 | locus YBR023C, strain chs3, active compounds read low 0.913 | locus YBR231C, strain swc5, active compounds read low 0.261 | locus YCL016C, strain dcc1, active compounds read low 0.902 | locus YCL029C, strain bik1, active compounds read low 0.781 | locus YDR137W, strain rgp1, active compounds read low 0.84 | locus YDR159W, strain sac3, active compounds read low 0.861 | locus YDR334W, strain swr1, active compounds read low 0.627 | locus YEL003W, strain gim4, active compounds read low 0.173 | locus YGL240W, strain doc1, active compounds read low 0.812 | locus YGR078C, strain PAC10, active compounds read low 0.0909 | locus YGR229C, strain SMI1, active compounds read low 0.775 | locus YHR142W, strain chs7, active compounds read low 0.872 | locus YHR200W, strain rpn10, active compounds read low 0.917 | locus YJL166W, strain qcr8, active compounds read low 0.868 | locus YJR066W, strain TOR1, active compounds read low 0.819
inactive: locus YAL013W, strain DEP1, active compounds read low 1.02 | locus YAL021C, strain ccr4, active compounds read low 0.95 | locus YAL026C, strain drs2, active compounds read low 0.963 | locus YAL030W, strain snc1, active compounds read low 0.983 | locus YBR021W, strain FUR4, active compounds read low 0.97 | locus YBR171W, strain sec66, active compounds read low 1.01 | locus YBR229C, strain ROT2, active compounds read low 1.02 | locus YBR279W, strain paf1, active compounds read low 0.958 | locus YCL011C, strain gbp2, active compounds read low 0.962 | locus YCL069W, strain vba3, active compounds read low 0.98 | locus YCR088W, strain abp1, active compounds read low 0.977 | locus YDL005C, strain med2, active compounds read low 0.959 | locus YDL035C, strain GPR1, active compounds read low 0.967 | locus YDL040C, strain nat1, active compounds read low 0.992 | locus YDL074C, strain BRE1, active compounds read low 0.924 | locus YDL101C, strain DUN1, active compounds read low 1.03 | locus YDL134C, strain PPH21, active compounds read low 1.01 | locus YDL185W, strain tfp1, active compounds read low 1.04 | locus YDL192W, strain arf1, active compounds read low 0.99 | locus YDR001C, strain nth1, active compounds read low 0.976 | locus YDR069C, strain doa4, active compounds read low 0.952 | locus YDR101C, strain arx1, active compounds read low 0.998 | locus YDR150W, strain NUM1, active compounds read low 1.01 | locus YDR162C, strain NBP2, active compounds read low 1.01 | locus YDR195W, strain ref2 0.979 | locus YDR297W, strain sur2, active compounds read low 0.963 | locus YDR318W, strain mcm21, active compounds read low 0.954 | locus YDR335W, strain msn5, active compounds read low 0.99 | locus YDR388W, active compounds read low 0.982 | locus YDR392W, strain spt3, active compounds read low 0.805 | locus YDR502C, strain sam2, active compounds read low 0.958 | locus YEL037C, strain rad23, active compounds read low 0.981 | locus YEL061C, strain CIN8 (second series), active compounds read low 0.976 | locus YEL061C, strain CIN8, active compounds read low 1 | locus YER015W, strain faa2, active compounds read low 0.974 | locus YER016W, strain bim1, active compounds read low 0.935 | locus YER110C, active compounds read low 1.02 | locus YER111C, strain swi4, active compounds read low 0.997 | locus YER155C, strain BEM2 (second series), active compounds read low 0.896 | locus YER155C, strain BEM2, active compounds read low 0.981 | locus YER167W, strain BCK2, active compounds read low 0.94 | locus YFR010W, strain ubp6, active compounds read low 0.98 | locus YGL078C, strain dbp3, active compounds read low 0.974 | locus YGL086W, strain mad1, active compounds read low 0.999 | locus YGL167C, strain pmr1, active compounds read low 0.979 | locus YGL173C, strain kem1, active compounds read low 0.981 | locus YGL227W, strain vid30, active compounds read low 0.977 | locus YGL248W, strain PDE1, active compounds read low 0.99 | locus YGL253W, strain hxk2, active compounds read low 0.951 | locus YGR135W, strain pre9, active compounds read low 0.948 | locus YGR252W, strain gcn5, active compounds read low 0.916 | locus YHR013C, strain ard1, active compounds read low 1 | locus YHR027C, strain rpn1, active compounds read low 0.931 | locus YHR030C, strain SLT2, active compounds read low 1.01 and 0.956 | locus YHR079C, strain IRE1 (second series), active compounds read low 0.999 | locus YHR079C, strain IRE1, active compounds read low 0.937 | locus YHR094C, strain hxt1, active compounds read low 1 | locus YHR129C, strain ARP1, active compounds read low 0.969 | locus YIL066C, strain RNR3, active compounds read low 1.01 | locus YIL073C, strain SPO22, active compounds read low 0.998 | locus YIL125W, strain kgd1, active compounds read low 0.971 | locus YIR030C, strain dcg1, active compounds read low 1 | locus YJL092W, strain hpr5, active compounds read low 0.965 | locus YJL095W, strain BCK1 (second series), active compounds read low 0.996 | locus YJL095W, strain BCK1, active compounds read low 1.06 and 0.938 | locus YJL115W, strain asf1, active compounds read low 0.977 | locus YJL129C, strain trk1, active compounds read low 0.906 | locus YJL134W, strain LCB3, active compounds read low 1 | locus YJL154C, strain vps35, active compounds read low 0.981 | locus YJL164C, strain tpk1, active compounds read low 0.957 | locus YJL168C, strain set2, active compounds read low 1 | locus YJL187C, strain SWE1 (second series), active compounds read low 1.01 | locus YJL187C, strain SWE1, active compounds read low 0.934 | locus YJR043C, strain POL32, active compounds read low 0.867
